# Records with an inconclusive call do not appear. Where a call stands in place of a potency, no number is given. A structure can be active in one record and inactive in another. Activity calls are given as the source filed them. Unless noted, calls come from the whole dose curve.
# Experiment: qHTS assay to identify small molecule antagonists of the vitamin D receptor (VDR) signaling pathway - cell viability counter screen (AID 743225; active = well fitted cell-killing curve with a large enough effect in the repeat runs; note: nearly all actives have a fitted effect of over 50% in size; note: potency is the fitted concentration of half-maximal effect)
# Conditions: VDR-bla HEK293T viability, CellTiter-Glo luminescence, 16 h; series mostly up to 61 µM; viability change, negative = cytotoxic: at the top concentration
# How it was run: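 VDR-UAS-bla HEK 293T cells were plated and incubated 4 h at 37C, then dosed with compound plus 3 nM (final) 1-alpha,25-dihydroxyvitamin D3 for 16 h. After the 2 h beta-lactamase read, viability in the same wells was read as CellTiter-Glo luminescence after 30 min at room temperature.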
Structure (SMILES),"viability change, negative = cytotoxic",Potency
Nc1ccc(Cl)cc1N,7.06% [at 78.8 µM] (inactive),–
ClC1C(Cl)C(Cl)C(Cl)C(Cl)C1Cl (stereo not given),–,inactive
C=C(C)C(=O)OCC1CO1 (stereo not given),–,inactive
O=C(CCl)c1ccccc1,–,inactive
C=C(C)[C@H]1Cc2c(ccc3c2O[C@@H]2COc4cc(OC)c(OC)cc4[C@@H]2C3=O)O1,-26.3% (inactive),–
CCC(=O)O[C@H]1CC[C@H]2[C@@H]3CCC4=CC(=O)CC[C@]4(C)[C@H]3CC[C@]12C,–,43.6 µM (active) and inactive
CCCCCCCCOC(=O)c1ccccc1C(=O)OCCCCCCCC,–,inactive
CCCCC(CC)COC(=O)c1ccc(C(=O)OCC(CC)CCCC)c(C(=O)OCC(CC)CCCC)c1 (stereo not given),–,inactive
Nc1ccncc1,–,inactive
CC(C)(C)c1ccccc1O,–,inactive
c1nc[nH]n1,–,inactive
Nn1cnnc1,–,inactive
Cc1ccccc1[N+](=O)[O-],1.13% (inactive),–
O=S(=O)(Oc1ccc(Cl)cc1)c1ccc(Cl)cc1,–,inactive

# Experiment: qHTS assay to identify small molecule agonists of the NFkB signaling pathway (AID 1159509; active = well fitted curve in the direction sought with a large enough effect in the signal ratio in the repeat runs, not every such curve was filed as active; the % refers to the signal ratio)
# Conditions: NFkB-bla ME-180 cells, beta-lactamase FRET ratio, 5 h; series mostly up to 61 µM; activation: at the top concentration
# How it was run: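 ME-180 NFkB-bla, 2,000 cells/well, overnight plating; cpd pinned in DMSO, 5 h 37 C; B/G FRET substrate 1.5 h RT; ex 405, em 460/530 nm.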
Structure (SMILES),activation,outcome
CN(C)c1ccc(C(=O)c2ccc(N(C)C)cc2)cc1,2.68% (inactive),–
CCN(N=O)C(N)=O,–,inactive
Cc1c(COC(=O)[C@@H]2[C@H](/C=C(\Cl)C(F)(F)F)C2(C)C)cccc1-c1ccccc1,2.44% (inactive),–
CC(C)c1ccc(CO)cc1,–,inactive
O=[N+]([O-])c1c(Cl)c(Cl)c(Cl)c(Cl)c1Cl,-0.0792% (inactive),–
CC(C)C(=O)OCC(C)(C)C(OC(=O)C(C)C)C(C)C (stereo not given),-0.0591% (inactive),–
C#CCOS(=O)OC1CCCCC1Oc1ccc(C(C)(C)C)cc1 (stereo not given),4.22% (inactive),–
CCOc1cc(C=O)ccc1O,–,inactive
COc1ccc(C(CN(C)C)C2(O)CCCCC2)cc1 (stereo not given),0.531% (inactive),–
CCOP(=S)(OCC)O/N=C(\C#N)c1ccccc1,1.09% (inactive),–
COC(=O)c1sccc1S(=O)(=O)NC(=O)Nc1nc(C)nc(OC)n1,-0.253% [at 78.8 µM] (inactive),–
NNC(=S)NN,-0.823% (inactive),–
CCOc1cc(Oc2ccc(C(F)(F)F)cc2Cl)ccc1[N+](=O)[O-],–,inactive
NCc1cccnc1,–,inactive
NC(=S)Nc1ccccc1,–,inactive
O=P(Oc1ccccc1)(Oc1ccccc1)Oc1ccccc1,0.67% (inactive),–
Nc1c(Cl)cc([N+](=O)[O-])cc1Cl,–,inactive
CC(C)(c1cc(Cl)c(O)c(Cl)c1)c1cc(Cl)c(O)c(Cl)c1,1.5% (inactive),–
CC(C)Oc1cc(-n2nc(C(C)(C)C)oc2=O)c(Cl)cc1Cl,0.994% (inactive),–

Structure (SMILES),activation,outcome
CCCCCCOC(=O)c1ccccc1C(=O)OCCCCCC,–,inactive
O=Cc1ccco1,–,inactive
N[C@@H](Cc1ccc(N(CCCl)CCCl)cc1)C(=O)O,–,inactive
Oc1cc(Cl)ccc1Oc1ccc(Cl)cc1Cl,2.01% (inactive),–
Nc1ccc(Cl)cc1N,0.0107% [at 78.8 µM] (inactive),–
CCCCCc1cc(O)cc(O)c1,–,inactive
ClC1C(Cl)C(Cl)C(Cl)C(Cl)C1Cl (stereo not given),2.01% (inactive),–
C=C(C)C(=O)OCC1CO1 (stereo not given),–,inactive
O=C(CCl)c1ccccc1,–,inactive
C=C(C)[C@H]1Cc2c(ccc3c2O[C@@H]2COc4cc(OC)c(OC)cc4[C@@H]2C3=O)O1,-0.0787% (inactive),–
CCC(=O)O[C@H]1CC[C@H]2[C@@H]3CCC4=CC(=O)CC[C@]4(C)[C@H]3CC[C@]12C,0.133% (inactive),–
CCCCCCCCOC(=O)c1ccccc1C(=O)OCCCCCCCC,0.764% (inactive),–
CCCCC(CC)COC(=O)c1ccc(C(=O)OCC(CC)CCCC)c(C(=O)OCC(CC)CCCC)c1 (stereo not given),–,inactive
Nc1ccncc1,1.01% (inactive),–
CC(C)(C)c1ccccc1O,–,inactive
c1nc[nH]n1,–,inactive
Nn1cnnc1,–,inactive
Cc1ccccc1[N+](=O)[O-],-0.0038% [at 78.8 µM] (inactive),–
O=S(=O)(Oc1ccc(Cl)cc1)c1ccc(Cl)cc1,1.2% [at 78.8 µM] (inactive),–

# Experiment: qHTS assay to identify small molecule agonists of the NFkB signaling pathway - cell viability counter screen (AID 1159515); note: nearly all actives have a fitted effect of over 55% in size; note: potency is the fitted concentration of half-maximal effect
# Conditions: NFkB-bla ME-180 viability, CellTiter-Glo luminescence, 5 h; series mostly up to 61 µM; activity, negative = cytotoxic: at the top concentration
# How it was run: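 Multiplexed viability readout: after the 5 hr compound exposure and 1.5 hr FRET substrate step, CellTiter-Glo reagent went into the same NFkB-bla ME-180 wells; ATP luminescence was measured after 30 min at room temperature.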
Structure (SMILES),Potency,"activity, negative = cytotoxic"
CN(C)c1ccc(C(=O)c2ccc(N(C)C)cc2)cc1,inactive,–
CCN(N=O)C(N)=O,inactive,–
Cc1c(COC(=O)[C@@H]2[C@H](/C=C(\Cl)C(F)(F)F)C2(C)C)cccc1-c1ccccc1,inactive,–
CC(C)c1ccc(CO)cc1,–,6.66% (inactive)
O=[N+]([O-])c1c(Cl)c(Cl)c(Cl)c(Cl)c1Cl,inactive,–
CC(C)C(=O)OCC(C)(C)C(OC(=O)C(C)C)C(C)C (stereo not given),inactive,–
C#CCOS(=O)OC1CCCCC1Oc1ccc(C(C)(C)C)cc1 (stereo not given),inactive,–
CCOc1cc(C=O)ccc1O,inactive,–
COc1ccc(C(CN(C)C)C2(O)CCCCC2)cc1 (stereo not given),–,3.59% (inactive)
CCOP(=S)(OCC)O/N=C(\C#N)c1ccccc1,inactive,–
COC(=O)c1sccc1S(=O)(=O)NC(=O)Nc1nc(C)nc(OC)n1,inactive,–
NNC(=S)NN,inactive,–
CCOc1cc(Oc2ccc(C(F)(F)F)cc2Cl)ccc1[N+](=O)[O-],inactive,–
NCc1cccnc1,–,-1.19% (inactive)
NC(=S)Nc1ccccc1,inactive,–
O=P(Oc1ccccc1)(Oc1ccccc1)Oc1ccccc1,inactive,–
Nc1c(Cl)cc([N+](=O)[O-])cc1Cl,inactive,–
CC(C)(c1cc(Cl)c(O)c(Cl)c1)c1cc(Cl)c(O)c(Cl)c1,inactive,–
CC(C)Oc1cc(-n2nc(C(C)(C)C)oc2=O)c(Cl)cc1Cl,inactive,–

Structure (SMILES),Potency,"activity, negative = cytotoxic"
CCCCCCOC(=O)c1ccccc1C(=O)OCCCCCC,–,2.11% (inactive)
O=Cc1ccco1,inactive,–
N[C@@H](Cc1ccc(N(CCCl)CCCl)cc1)C(=O)O,–,-6.75% (inactive)
Oc1cc(Cl)ccc1Oc1ccc(Cl)cc1Cl,22.4 µM (active) and inactive,–
Nc1ccc(Cl)cc1N,inactive,–
CCCCCc1cc(O)cc(O)c1,inactive,–
ClC1C(Cl)C(Cl)C(Cl)C(Cl)C1Cl (stereo not given),55.4 µM (active) and inactive,–
C=C(C)C(=O)OCC1CO1 (stereo not given),inactive,–
O=C(CCl)c1ccccc1,–,-18.5% [at 78.8 µM] (inactive)
C=C(C)[C@H]1Cc2c(ccc3c2O[C@@H]2COc4cc(OC)c(OC)cc4[C@@H]2C3=O)O1,inactive,–
CCC(=O)O[C@H]1CC[C@H]2[C@@H]3CCC4=CC(=O)CC[C@]4(C)[C@H]3CC[C@]12C,inactive,–
CCCCCCCCOC(=O)c1ccccc1C(=O)OCCCCCCCC,inactive,–
CCCCC(CC)COC(=O)c1ccc(C(=O)OCC(CC)CCCC)c(C(=O)OCC(CC)CCCC)c1 (stereo not given),inactive,–
Nc1ccncc1,inactive,–
CC(C)(C)c1ccccc1O,inactive,–
c1nc[nH]n1,inactive,–
Nn1cnnc1,–,4.57% (inactive)
Cc1ccccc1[N+](=O)[O-],inactive,–
O=S(=O)(Oc1ccc(Cl)cc1)c1ccc(Cl)cc1,inactive,–

# — PubChem BioAssay (Tox21)
